Assay outcomes from PubChem BioAssay.
PP1 counter – blocks human PP1-alpha phosphatase, a PP5 counter-screen; P62136; purified PP1alpha, OMFP fluorescence; inhibition, % at 6.7 µM; actives 0.9% (n = 320,000); AID 2235;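 active = inhibition above the mean inhibition of all tested compounds plus 3 SD, computed separately for each screening campaign, cut at about 15% in these data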
PP5 inh – inhibitors of human protein phosphatase 5 (PP5) | P53041 | purified PP5c, OMFP substrate fluorescence | inhibition, % at 6.7 µM | actives 0.18% (n = 320,000);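 active = inhibition above the campaign's mean inhibition across all tested compounds plus 3 SD, cut at about 9.5% in these data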;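 also: 0% = DMSO only and 100% = 100 µM cantharidin control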
pPAFAH inh – inhibitors of human plasma PAF acetylhydrolase (pPAFAH) | recombinant pPAFAH, FP-rhodamine probe fluorescence polarization | inhibition, % at 3.39 µM | actives 1.5% (n = 330,000);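 active = inhibition above the mean inhibition across the screen plus 3 SD, cut at about 25% in these data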;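 also: inhibitors block binding of the rhodamine activity-based probe so polarization drops; 0% = enzyme with DMSO and 100% = wells lacking pPAFAH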
PAFAH1B3 inh – inhibitors of human PAFAH1B3 | Q15102 | recombinant PAFAH1B3, FP-rhodamine probe, fluorescence polarization | actives 0.28% (n = 340,000) | AID 492972 | inhibition, % at 3.39 µM;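 active = inhibition above the screen-wide average of all tested compounds plus 3 SD, cut at about 25% in these data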;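 also: 0% = enzyme with DMSO only and 100% = wells lacking PAFAH1B3 protein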
Target sequence (Q15102 whole entry, looked up): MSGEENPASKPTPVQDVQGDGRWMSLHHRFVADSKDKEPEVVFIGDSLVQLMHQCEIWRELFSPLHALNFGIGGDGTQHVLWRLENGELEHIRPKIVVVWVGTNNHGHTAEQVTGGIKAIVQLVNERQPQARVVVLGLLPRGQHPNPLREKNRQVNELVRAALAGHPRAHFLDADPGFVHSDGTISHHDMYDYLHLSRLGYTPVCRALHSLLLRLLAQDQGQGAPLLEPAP
PAFAH1B2 inh – blocks human PAF acetylhydrolase 1b catalytic subunit 2. inhibition, % at 3.39 µM. P68402. AID 492953. actives 1.2% (n = 340,000). recombinant PAFAH1B2, FP-rhodamine activity probe, fluorescence polarization;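 active = inhibition above the mean of all tested compounds plus 3 SD, cut at about 24% in these data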;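 also: 0% = enzyme with DMSO and 100% = wells lacking PAFAH1B2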
Target sequence (P68402 whole entry, looked up): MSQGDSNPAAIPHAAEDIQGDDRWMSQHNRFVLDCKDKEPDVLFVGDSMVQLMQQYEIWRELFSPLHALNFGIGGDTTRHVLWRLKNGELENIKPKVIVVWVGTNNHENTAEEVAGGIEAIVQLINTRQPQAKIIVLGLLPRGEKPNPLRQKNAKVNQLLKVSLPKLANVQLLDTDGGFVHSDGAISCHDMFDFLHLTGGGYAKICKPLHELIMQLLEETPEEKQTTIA
PAFAH2 inh – inhibitors of human PAFAH2 | Q99487 | recombinant PAFAH2, FP-rhodamine activity probe, fluorescence polarization | actives 0.99% (n = 340,000) | AID 492956 | inhibition, % at 3.39 µM;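 active = inhibition above the mean over all tested compounds plus 3 SD, cut at about 30% in these data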;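 also: inhibitors block probe labeling of enzyme so polarization drops; 0% = enzyme with DMSO and 100% = wells lacking PAFAH2 protein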
* hit, by the source's call; · = not tested or not shown. A selection: hits, their analogues and other compounds. The true share with any hit is near 3.4%.

SMILES | PP1 counter | PP5 inh | pPAFAH inh | PAFAH1B3 inh | PAFAH1B2 inh | PAFAH2 inh
CC(Oc1ccc(Br)cc1)C(=O)NCC(c1cccs1)N1CCOCC1 (configuration not stated) | -2.4 | 0.5 | 1.7 | 10.5 | 26.5* | 3.0
CCOC(=O)C1=C(c2ccccc2)N=c2s/c(=C\c3cc(OC)c(OC)c(OC)c3)c(=O)n2C1c1cccs1 (configuration not stated) | 0.2 | 2.7 | -4.9 | 1.7 | -4.7 | -6.6
O=C(O)Cc1sc(N/N=C\c2ccncc2)nc1-c1ccccc1 | 0.8 | -1.9 | 25.2* | 1.4 | -0.6 | 4.2
COC(=O)Cc1ccc(NC(=S)NCc2ccccc2Cl)cc1 | 2.7 | 3.0 | 27.7* | 13.7 | 5.4 | 0.2
COc1ccccc1C(=O)Nc1nc(C)cc(C)n1 | -1.6 | 2.0 | -1.3 | · | · | ·
COc1ccc(NS(=O)(=O)c2cccc(C(=O)NNC(=O)c3ccc(O)c(Cl)c3)c2)cc1 | 1.6 | 0.8 | 10.2 | 6.1 | 1.4 | 1.0
CC(C)C[C@H](NC(=O)C1CCN(S(=O)(=O)c2ccccc2)CC1)C(=O)NCc1ccccn1 | -1.7 | 0.2 | 7.4 | 9.0 | 2.9 | 3.5
Cc1nnsc1C(=O)NC(C)C12CC3CC(CC(C3)C1)C2 (configuration not stated) | 2.0 | 2.1 | 1.4 | 3.1 | 29.3* | 4.7
CCn1ccc(C(=O)Nc2ccc3c(c2)CCC3)n1 | 0.6 | 0.5 | 5.5 | 0.8 | 5.3 | 0.2
CC(N)c1ccc(Cl)cc1Cl (configuration not stated) | -3.3 | -1.1 | -4.8 | 1.0 | 0.4 | 14.2
COc1ccc(-c2[nH]c(-c3ccc(Cl)cc3)nc2SCC(=O)Nc2nccs2)cc1 | 16.2* | 4.9 | 9.4 | 9.7 | 1.1 | -7.8
CCN(CC)c1ccc(NC(=O)CSc2ccsc2[N+](=O)[O-])c(C)c1 | -0.8 | -1.1 | 28.1* | 8.1 | 0.0 | 9.8
COc1cc(-c2nc(-c3ccc4c(c3)-c3ccccc3S4(=O)=O)c(-c3ccccc3)[nH]2)cc(OC)c1O | -2.4 | 3.4 | 27.2* | 22.1 | 3.4 | -2.0
Cc1ccc(C)c(N(CC(=O)NCCc2ccccc2)C(=O)CCC(=O)Nc2ccccn2)c1 | -1.8 | 1.0 | 8.1 | 0.5 | 2.0 | -13.6
COc1ccccc1OCCC(=O)OCC(=O)Nc1ncc(Cl)cc1Cl | -1.8 | -0.3 | 26.0* | 0.5 | -0.2 | 15.0
COc1cc2cnc(-c3ccccc3F)cc2cc1OC | · | · | 7.3 | 20.2 | 2.3 | -2.1
CCN(C(=O)COc1cc(=O)n(C)c2ccccc12)c1cccc(Cl)c1 | 1.5 | 1.1 | 23.0 | -6.2 | 0.5 | 0.4
CCOc1ccccc1NC(=O)COC(=O)C12CC3CC(CC(O)(C3)C1)C2 | · | · | · | 4.1 | 1.2 | 5.2
Cc1ccc(-c2nc(Nc3ccc(O)cc3)c3ccccc3n2)cc1 | -4.7 | 9.2 | 25.6* | 22.2 | 1.6 | -2.4
c1cncc(N=c2scc(-c3cccc4ccccc34)n2CCCn2ccnc2)c1 | 15.8* | 1.6 | 9.1 | -3.7 | -3.2 | 9.1
O=C1NC(=O)C(Cc2ccccc2)(c2cccnc2)N1 (configuration not stated) | -3.0 | 1.6 | 5.5 | 11.6 | -2.2 | -3.3
COc1cc([C@@H]2Oc3cc(C4Oc5cc(O)cc(O)c5C(=O)[C@H]4O)ccc3O[C@H]2CO)ccc1O (some centres not stated) | -0.1 | 1.8 | 35.3* | 25.0 | 7.8 | 11.3
Cc1ccc2c(c1)C(=O)C(=O)N2CCCOc1ccccc1C | 15.4* | 2.1 | 5.5 | 1.9 | 2.7 | 3.6
Cc1ccc(OCC(=O)Nc2ccc(N3CCCC3)cc2)cc1C | 12.8 | 0.5 | 29.7* | 11.5 | 2.7 | 16.3
O=C1C(Cl)=C(Nc2cccc(O)c2)C(=O)N1Cc1ccccc1 | 5.8 | 5.4 | 2.7 | 6.6 | 7.3 | 9.1
COc1ccccc1N(C)S(=O)(=O)c1ccc(Cl)c(C(=O)Nc2ccccc2N2CCOCC2)c1 | · | · | · | -2.6 | 3.1 | 3.1
Oc1c(Br)cc(/C=N/n2c(-c3ccccc3)n[nH]c2=S)c(O)c1Br | · | · | · | 28.3* | 7.7 | 45.4*
